Experimental data as given in the supplement of paper PMC6555819.

Tests used:
Assay in all cases: PBM binding z-score (relative to random genomic background probes); higher = stronger binding; sequences stand for … in GC…GCGATTGACAGCGTAGAATGAAGG
[1] = test system: FXR:RXRa (NR concentration 270 nM, RXRa partner concentration 90 nM)
Procedure, shortened: (§1)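 Custom Agilent 4×180K protein-binding microarrays carried double-stranded probes, each with a 34-nt variable region. These regions held direct-repeat seeds, single-nucleotide variants, half-site ablations and random human genomic background sequences. Ligand-free nuclear receptor dimers were incubated on the arrays for 1 h, antibodies against each partner (one per run) detected binding, and scanned fluorescence was regression-normalized. Binding z-scores take the random background probes as reference.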

[2] = test system: LXRa:RXRa (NR concentration 270 nM, RXRa partner concentration 90 nM)
Procedure, shortened: as §1

[3] = test system: LXRa homodimer (NR concentration 270 nM)
Procedure, shortened: as §1

[4] = test system: LXRb:RXRa (NR concentration 270 nM, RXRa partner concentration 90 nM)
Procedure, shortened: as §1

[5] = test system: LXRb homodimer (NR concentration 270 nM)
Procedure, shortened: as §1

[6] = test system: PPARa:RXRa (NR concentration 270 nM, RXRa partner concentration 90 nM)
Procedure, shortened: as §1

[7] = test system: PPARg:RXRa (NR concentration 180 nM, RXRa partner concentration 90 nM)
Procedure, shortened: as §1

[8] = test system: PPARg:RXRa 270nM:90nM, anti-RXR (NR concentration 270 nM, RXRa partner concentration 90 nM)
Procedure, shortened: as §1

[9] = test system: PPARg:RXRa 30nM:10nM, anti-RXR (NR concentration 30 nM, RXRa partner concentration 10 nM)
Procedure, shortened: as §1

[10] = test system: PPARg:RXRa 90nM:30nM, anti-RXR (NR concentration 90 nM, RXRa partner concentration 30 nM)
Procedure, shortened: as §1

[11] = test system: PPARg:RXRa DBDmut IVT, anti-RXR (DBD mutation: RXRa K156A/R161A, NR concentration 270 nM, RXRa partner concentration 90 nM)
Procedure, shortened: as §1

[12] = test system: PPARg:RXRa IVT, anti-PPARg (NR concentration 270 nM, RXRa partner concentration 90 nM)
Procedure, shortened: as §1

[13] = test system: PPARg DBDmut:RXRa IVT, anti-PPARg (DBD mutation: PPARg1 K132A/R137A, NR concentration 270 nM, RXRa partner concentration 90 nM)
Procedure, shortened: as §1

[14] = test system: PPARg DBDmut IVT, anti-PPARg (DBD mutation: PPARg1 K132A/R137A, NR concentration 270 nM)
Procedure, shortened: as §1

[15] = test system: PPARg homodimer (NR concentration 180 nM)
Procedure, shortened: as §1

[16] = test system: PXR:RXRa (NR concentration 270 nM, RXRa partner concentration 90 nM)
Procedure, shortened: as §1

[17] = test system: PXR homodimer (NR concentration 270 nM)
Procedure, shortened: as §1

[18] = test system: RARa:RXR (NR concentration 270 nM, RXRa partner concentration 90 nM)
Procedure, shortened: as §1

[19] = test system: RARa homodimer (NR concentration 270 nM)
Procedure, shortened: as §1

[20] = test system: RARb:RXRa (NR concentration 270 nM, RXRa partner concentration 90 nM)
Procedure, shortened: as §1

Sequence | PBM binding z-score [1] | PBM binding z-score [2] | PBM binding z-score [3] | PBM binding z-score [4] | PBM binding z-score [5] | PBM binding z-score [6] | PBM binding z-score [7] | PBM binding z-score [8] | PBM binding z-score [9] | PBM binding z-score [10] | PBM binding z-score [11] | PBM binding z-score [12] | PBM binding z-score [13] | PBM binding z-score [14] | PBM binding z-score [15] | PBM binding z-score [16] | PBM binding z-score [17] | PBM binding z-score [18] | PBM binding z-score [19] | PBM binding z-score [20]
AGTCAAAGTTCAGGACGTGGTAACGTAAAGCACG | 3.46 | 3.57 | 0.963 | 1.49 | 0.114 | 3.12 | 4.28 | 4.75 | 2.07 | 3.71 | -0.468 | 1.64 | 0.643 | 0.0633 | 1.68 | 2.15 | 0.643 | 1.86 | 0.703 | 4.15
TCGAGTAGGTAAGTCGGGGCATTCAGCCAACATA | -0.0236 | -0.0704 | -0.439 | -0.175 | -0.922 | 0.0443 | -0.3 | 0.0863 | 0.929 | 0.572 | 1.34 | 0.805 | -1.3 | -0.763 | -0.452 | -0.238 | -0.436 | -0.22 | -0.413 | -0.182
CCTAGTTGGGCAAGGTCACACACGCTATAGGTAC | 3.55 | 3.21 | 1.32 | 3.28 | 0.0205 | 3.88 | 2.45 | 2.92 | 1.03 | 2.25 | 0.83 | 2.2 | 0.202 | 0.558 | 2.56 | 3.9 | 1.13 | 4.04 | 1.63 | 3.91
GCTATTAGTTGAAAGGGCAACCGAATGATTCTCG | 0.555 | 0.733 | 0.435 | 0.971 | 0.134 | 2.33 | 2.9 | 4.29 | 2.39 | 4.05 | 0.456 | 1.11 | 0.0571 | 0.432 | 1.15 | 0.708 | 0.108 | 1.38 | 0.652 | 2
TGAATGAGGGTATAAGATCAGGGAACGTTGCAAA | 0.413 | 0.344 | -0.145 | 0.00334 | 0.501 | 0.874 | 0.576 | 1.23 | 1.11 | 0.839 | 0.322 | 0.573 | 0.938 | 0.423 | 0.497 | 0.178 | 0.202 | 0.234 | -0.0465 | 0.303
ACTTACGGGTAAACGAGGTTATAGCACGCGTATA | 0.677 | 2.57 | 0.806 | 1.56 | 0.485 | 2.01 | 0.93 | 0.752 | 0.277 | 0.238 | 0.828 | 1.16 | -0.07 | 0.0677 | 0.611 | 1.65 | 0.138 | 2.32 | 0.806 | 0.846
CAAACTAGGTCACGAAAGGTCAAAGTCGAATGAC | 7.74 | 8.37 | 7.89 | 7.46 | 2.8 | 6.76 | 10.7 | 8.68 | 7.48 | 8.74 | 8.54 | 9.04 | 3.28 | 2.22 | 5.79 | 7.14 | 2.95 | 7.8 | 3.54 | 5.84
CCTCGGAGGACAACAGGAGGTCACAGCTGCCAGA | 2.75 | 3.93 | 3.82 | 2.82 | -0.268 | 3.42 | 1.76 | 2 | -0.188 | 1.1 | 0.582 | 1.67 | -1.61 | -1.12 | 2.8 | 4.2 | 0.604 | 4.69 | 0.924 | 3.35
TCTGCTCGGTCAGTTGGTCAGCTAACGAGCTGCC | -0.211 | -0.247 | -0.549 | -0.506 | 0.134 | -0.00259 | -1.22 | 0.38 | 0.881 | 0.52 | 0.685 | 0.74 | -0.215 | 0.0745 | -0.826 | -0.447 | -1.11 | -0.352 | -1.55 | 1.73
AGAATGAGGTTATACGTAGATCAGGCAAGAAAGT | 1.83 | 1.82 | -0.142 | 1.29 | -0.0449 | 3.31 | 1.97 | 2.21 | 0.758 | 1.71 | 3.76 | 2.33 | 1.04 | 0.362 | 0.366 | 1.01 | 0.159 | 1.51 | 0.831 | 1.29
ACTATTAGTTGAAACGAGGGCAACCGATAGGTTG | 1.41 | 0.609 | 0.126 | 0.482 | 0.184 | 1.14 | 0.901 | 0.84 | 0.292 | 0.528 | 0.662 | 1.73 | 1.09 | 0.692 | 0.274 | 2.71 | 0.569 | 1.38 | 0.873 | 1.27
CCGACTGGGGCATGGTTACCATAACGCACAGCCA | -0.978 | -0.621 | -0.461 | -0.438 | -1.07 | 0.0592 | 1.31 | 1.11 | -0.195 | 0.273 | 2.18 | 2.5 | -0.776 | -0.933 | -0.129 | -0.696 | -0.585 | -0.433 | -0.847 | 0.396
GGAACGAGGGCGAGTTGATAGCAGAGTTTGATGG | -0.328 | -0.505 | -0.54 | -0.523 | -0.787 | -0.0875 | 0.373 | -0.24 | -0.495 | -0.42 | 0.699 | -0.0712 | -0.327 | 0.298 | 0.0249 | 0.0143 | -0.021 | 0.0866 | -0.148 | 0.356
TCTTGAAGATCAACAGGAGGTTAAGAAAGATCGA | 0.539 | 1.27 | 0.226 | 1.15 | -0.64 | 1.41 | -0.0399 | 1.64 | 2.92 | 2.51 | 1.18 | 0.0291 | 0.0497 | 0.387 | 0.165 | 0.962 | -0.127 | 1.25 | 0.0716 | 0.816
CCAGACAGGTGAAGGGTAACTCAGTCTGGTACGC | -0.0331 | 0.00398 | -0.524 | 0.172 | -0.582 | 1.76 | 2.98 | 3.63 | 1.6 | 3.42 | 0.998 | 1.9 | -0.966 | -0.622 | 0.674 | -0.0608 | -0.0922 | 0.0219 | -0.195 | 1.04
